In PubChem BioAssay one finds composite z-score data, which are given here for 36 compounds.

This assay relates to Lefty1. Description: Lefty1 protein binding to printed compounds – biochemical, small-molecule microarray, 635/667 nm fluorescence, primary screen (AID 1139). The settings on record: fluorescence 635/667, higher = more signal.
Turning to `CCCC=C(CCC)[C@@H](NS(=O)(=O)c1ccc(-c2ccccc2)cc1)c1ccc(C(=O)OC)cc1`, the composite z-score was -0.707.
Regarding `COc1ccc([Si](C)(C)[C@@H]2[C@@H](CC(=O)N(CCO)Cc3ccccc3)O[C@]3(C(=O)N(Cc4cccc(N5CCC5=O)c4)c4ccccc43)[C@H]2C)cc1`, the composite z-score stood at 1.49.
To `CCC1=C2CN(Cc3ccccc3Br)[C@@H]([C@@H](O)Cc3ccccc3)C2C=CCC1` (stereo partly specified) belongs 1.25.
As to `CO[C@H]1COC(=O)[C@H](C)COC(=O)[C@H](Cc2ccccc2)NC(=O)CC=C[C@H]1C`, the composite z-score was found to be 1.16.
Consider `Cc1ccc(S[C@]2(C(=O)NC3CC3)CC(=O)N(Cc3cc(C(F)(F)F)cc(C(F)(F)F)c3)[C@@H]2c2ccc(CO)cc2)cc1`, for which the composite z-score is 0.821.
In the case of `CCCC[C@@H]1C[C@H]1[C@@H](NC(=O)c1cccs1)c1ccc(Cl)cc1` it was -1.58.
Take `COC(=O)C(CC#Cc1ccc2c(c1)[C@]1(C(=O)N2)[C@H](C(=O)N2CCCCCCC2)[C@H]2C(=O)O[C@H](c3ccccc3)[C@H](c3ccccc3)N2[C@@H]1c1ccc(O)cc1)C(=O)OC`: the composite z-score was -0.227.
The compound `CC(C)N1CC=CC23O[C@@H]4/C=C\CCCOC(=O)C4[C@H]2C(=O)N(CCO)[C@@H]3C1=O` (stereo partly specified) returned a composite z-score of 0.225.
In the case of `O=C1O[C@H](c2ccccc2)[C@H](c2ccccc2)N2[C@H]1[C@@H](C(=O)NC[C@H](O)c1ccccc1)[C@]1(C(=O)Nc3ccc(C#CC4=CCCCC4)cc31)[C@H]2c1ccc(OCCO)cc1` it was 1.26.
In turn, `Cc1ccc(S[C@]2(C(=O)NC(C)C)CC(=O)N(C3Cc4ccccc4C3)[C@@H]2c2ccc(CO)cc2)cc1` had a composite z-score of 0.123.
To `Cc1ccc(S[C@]2(C(=O)NCCCN(C)C)CC(=O)N(Cc3ccccc3)[C@@H]2c2ccc(CO)cc2I)cc1` belongs -0.892; to `COc1ccc([C@H]2C[C@H]3C(Br)=C[C@]2(OC)C(=O)[C@]32CO2)cc1`, -0.1; to `COC(=O)[C@H]1[C@@H]2COc3ccccc3[C@H]2N[C@H]1C(=O)OC`, 0.171.
To `C=CC[C@]1(C(N)=O)N=C(c2ccc(OCCCO)cc2)O[C@H]1c1ccccc1CN=[N+]=[N-]` belongs -0.484; to `CC(C)[Si](OCC[C@H]1O[C@]2(C(=O)N(Cc3ccccc3)c3ccccc32)[C@@H](C)[C@@H]1[Si](C)(C)O)(C(C)C)C(C)C`, 0.218.
To `CC(C)[Si](OCCCNS(=O)(=O)c1ccc(Br)cc1)(C(C)C)C(C)C` belongs 0.513.
Consider `C=CCOC(=O)[C@@H]1[C@H]2C(=O)O[C@H](c3ccccc3)[C@H](c3ccccc3)N2[C@H](c2ccc(OCCOC(=O)[C@H]3C[C@H]4C(=O)N[C@@H](CCCCNC(C)=O)C(=O)N4[C@H]3c3ccc(O)cc3)cc2)[C@@]12C(=O)Nc1ccc(I)cc12`, for which the composite z-score worked out at 1.08.
Compound `C[C@]1(C(=O)NCCN2CCOCC2)c2ccccc2C(=O)N(Cc2ccccc2)[C@H]1c1ccc(CO)cc1` had a composite z-score of -0.718.
To `C=CCN(C(=O)C1N(c2ccc(CCO)cc2)C(=O)C2C(C(=O)O)C3C=CC21O3)C(C)(C)C` (stereo unspecified) belongs -3.43; to `CCOC(=O)C[C@H]1[C@H](OC(=O)Cc2ccc3c(c2)OCO3)[C@@H](NC(=O)c2ccc3ccccc3c2)c2cc(OCCCO)ccc2N1C(=O)Cc1ccc(OC)cc1`, 0.55; to `COc1ccc([Si](C)(C)[C@H]2[C@H](CCO)O[C@@]3(C(=O)N(Cc4ccc(N5CCCCC5=O)cc4)c4ccccc43)[C@@H]2C)cc1`, 1.36.
In the case of `COc1cc(CO)cc(I)c1O[C@H]1C=C(C(=O)NCCO)C[C@@H](N(CC2CCCCC2)C(=O)c2cc3ccccc3oc2=O)[C@@H]1O` it was 0.275; in that of `COC(=O)C1=CC(c2ccc(CO)cc2)=CC(C2CC2)N(Cc2sc3ccccc3c2Cl)C=C1C(=O)OC` (stereo unspecified), 0.573.
To `CSCC[C@@H]1NC(=O)CC=C[C@@H](C)COC(=O)[C@H](CCSC)NC(=O)CC=C[C@@H](C)COC1=O` belongs 0.531; to `COC(=O)[C@@]1(Cc2ccc(OC)cc2)[C@H]2c3cc(C(=O)N(C)C)n(CCc4ccc(OC)c(Br)c4)c3C[C@H]2CN1C(=O)c1ccccc1`, -0.545.
For `COCC(=C=CC[C@H](O)c1ccc(OCCO)cc1)C[C@H](O)c1ccccn1`, the composite z-score amounted to 0.233.
To `O=C(NCc1ccccc1)[C@@]1(Cc2ccccc2)COC(c2ccc(OCCCO)cc2)=N1` belongs -0.554; to `CO[C@@H]1COC(=O)[C@H](C)NC(=O)CC=C[C@@H](C)[C@H](OC)COC(=O)[C@H](C)NC(=O)CC=C[C@H]1C`, 0.59; to `CCCC=C(CCC)[C@@H](NS(=O)(=O)c1ccc(C(F)(F)F)cc1)c1ccc(-c2ccccc2)cc1`, 0.565.
In the case of `CC(C)(C)OC(=O)CC[C@]1(C(=O)N2CCCCC2)N=C(c2ccc(OCCCO)cc2)O[C@H]1c1ccccc1` it was 1.01.
To `CC(=O)NCCCC[C@@H]1NC(=O)[C@@H]2C[C@H](C(=O)NCCCCCNC(=O)CS)[C@H](c3ccc(O)cc3)N2C1=O` belongs 1.4; to `C=CCC(OC(C)=O)[C@@H]1[C@@H](N(Cc2ccc(-c3cccc(C(F)(F)F)c3)o2)C(=O)Cc2ccc(F)cc2)c2cc(OCCCO)ccc2N1C(=O)c1ccc(-c2ccccc2)cc1` (stereo partly specified), -0.173; to `CO[C@]12C=C(Br)[C@@H](C[C@@H]1c1ccccc1)[C@@]1(CO1)C2=O`, 0.41.
In turn, `COCCOC(=O)N1C(=O)[C@@]2(c3cc(C#CCC(C(=O)OC)C(=O)OC)ccc31)[C@H](c1ccccc1OCCO)N1[C@H](c3ccccc3)[C@H](c3ccccc3)OC(=O)[C@H]1[C@@H]2C(=O)N1CCCCCCC1` had a composite z-score of 1.55.
To `CCOC(=O)C1=CC[C@@H](c2ccccc2)N(S(=O)(=O)c2ccc(C)cc2)[C@H]1C` belongs 0.778.
For the compound `O=C1c2ccccc2[C@](Cc2ccccc2I)(C(=O)NCC(F)(F)F)[C@H](c2ccc(CO)cc2)N1Cc1ccccc1C(F)(F)F`, the composite z-score was determined as 0.108.
